Source: PubChem BioAssay AID1159580 (chemical genetic matrix, 2015)
Several values for one entry are separate records, joined by “and”; a condition that tells them apart may be missing. Identical values can stand only once. The whole screen tested about 5,500 compounds, of which about 2,000 (36%) were called active. Another 18% or so got no clear call; they are omitted. Rule as the data show it: active = normalized growth mostly below about 0.91 (no sharp cut-off); inconclusive = no clear call, values can overlap the other calls; inactive = mostly above about 0.92. The list shows a part of the results.

Test: chemical genetic growth profiling, strain panel (AID 1159580);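 also: tested at 20 µM; growth read once vehicle control cultures reached saturation at 30 °C; 1 = growth at the plate median or of vehicle wells; lower values mean less growth of the strain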
Details: S. cerevisiae deletion strains, growth OD

Measured: normalized growth

COc1cc2c3cc1Oc1cc(ccc1O)C[C@@H]1c4c(cc(OC)c(O)c4Oc4ccc(cc4)C[C@@H]3N(C)CC2)CC[N+]1(C)C
inactive: locus YAL021C, strain ccr4, hits give low values 1 | locus YAL026C, strain drs2, hits give low values 0.976 | locus YAL030W, strain snc1, hits give low values 1.01 | locus YBL061C, strain skt5, hits give low values 1 | locus YBR009C, strain hhf1, hits give low values 0.943 | locus YBR021W, strain FUR4, hits give low values 0.998 | locus YBR023C, strain chs3, hits give low values 0.997 | locus YBR171W, strain sec66, hits give low values 1.01 | locus YBR229C, strain ROT2, hits give low values 1 | locus YBR231C, strain swc5, hits give low values 1.02 | locus YBR279W, strain paf1, hits give low values 0.991 | locus YCL011C, strain gbp2, hits give low values 0.954 | locus YCL016C, strain dcc1, hits give low values 0.939 | locus YCL029C, strain bik1, hits give low values 0.999 | locus YCL069W, strain vba3, hits give low values 0.998 | locus YCR088W, strain abp1, hits give low values 0.997 | locus YDL005C, strain med2, hits give low values 1 | locus YDL035C, strain GPR1, hits give low values 1 | locus YDL040C, strain nat1, hits give low values 1.01 | locus YDL074C, strain BRE1, hits give low values 1.02 | locus YDL101C, strain DUN1, hits give low values 1.02 | locus YDL185W, strain tfp1, hits give low values 1.01 | locus YDL192W, strain arf1, hits give low values 0.998 | locus YDR001C, strain nth1, hits give low values 0.972 | locus YDR069C, strain doa4, hits give low values 1.02 | locus YDR101C, strain arx1, hits give low values 1 | locus YDR137W, strain rgp1, hits give low values 1 | locus YDR159W, strain sac3, hits give low values 0.927 | locus YDR162C, strain NBP2, hits give low values 1.03 | locus YDR195W, strain ref2 1.01 | locus YDR297W, strain sur2, hits give low values 1 | locus YDR318W, strain mcm21, hits give low values 0.994 | locus YDR334W, strain swr1, hits give low values 0.979 | locus YDR335W, strain msn5, hits give low values 0.995 | locus YDR388W, hits give low values 1 | locus YDR392W, strain spt3, hits give low values 0.769 | locus YDR502C, strain sam2, hits give low values 1 | locus YEL003W, strain gim4, hits give low values 1 | locus YEL037C, strain rad23, hits give low values 0.999 | locus YEL061C, strain CIN8 (second series), hits give low values 0.967 | locus YEL061C, strain CIN8, hits give low values 1.01 | locus YER015W, strain faa2, hits give low values 0.996 | locus YER016W, strain bim1, hits give low values 0.988 | locus YER110C, hits give low values 1.01 | locus YER111C, strain swi4, hits give low values 0.994 | locus YER155C, strain BEM2 (second series), hits give low values 1.05 | locus YER155C, strain BEM2, hits give low values 1.02 | locus YER167W, strain BCK2, hits give low values 1.01 | locus YFR010W, strain ubp6, hits give low values 0.989 | locus YGL078C, strain dbp3, hits give low values 0.993 | locus YGL086W, strain mad1, hits give low values 1.03 | locus YGL167C, strain pmr1, hits give low values 1 | locus YGL173C, strain kem1, hits give low values 1 | locus YGL227W, strain vid30, hits give low values 0.981 | locus YGL240W, strain doc1, hits give low values 1.02 | locus YGL248W, strain PDE1, hits give low values 1.02 | locus YGL253W, strain hxk2, hits give low values 0.978 | locus YGR135W, strain pre9, hits give low values 0.989 | locus YGR252W, strain gcn5, hits give low values 0.947 | locus YHR013C, strain ard1, hits give low values 0.943 | locus YHR027C, strain rpn1, hits give low values 0.988 | locus YHR030C, strain SLT2, hits give low values 1 and 0.98 | locus YHR079C, strain IRE1 (second series), hits give low values 1.01 | locus YHR079C, strain IRE1, hits give low values 0.981 | locus YHR094C, strain hxt1, hits give low values 0.996 | locus YHR129C, strain ARP1, hits give low values 1.02 | locus YHR142W, strain chs7, hits give low values 1 | locus YHR200W, strain rpn10, hits give low values 0.993 | locus YIL066C, strain RNR3, hits give low values 1.01 | locus YIL073C, strain SPO22, hits give low values 1.07 | locus YIL125W, strain kgd1, hits give low values 1.01 | locus YIR030C, strain dcg1, hits give low values 0.997 | locus YJL092W, strain hpr5, hits give low values 0.988 | locus YJL095W, strain BCK1 (second series), hits give low values 1 | locus YJL095W, strain BCK1, hits give low values 1.06 and 0.983 | locus YJL115W, strain asf1, hits give low values 0.983 | locus YJL129C, strain trk1, hits give low values 1 | locus YJL134W, strain LCB3, hits give low values 1.01 | locus YJL154C, strain vps35, hits give low values 0.992 | locus YJL164C, strain tpk1, hits give low values 0.957 | locus YJL166W, strain qcr8, hits give low values 1.04 | locus YJL168C, strain set2, hits give low values 1.01 | locus YJL187C, strain SWE1 (second series), hits give low values 1.04 | locus YJL187C, strain SWE1, hits give low values 1.01 | locus YJR043C, strain POL32, hits give low values 0.991 | locus YJR066W, strain TOR1, hits give low values 0.969 | locus YJR075W, strain HOC1, hits give low values 1.03
